Test results as given in PubChem BioAssay (NCI).
The panel holds about 83,000 compounds, 20% with a hit somewhere; the sample as a whole holds those more often.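 Assay: single dose, 48 h. Readout: percent growth (0 = no net growth; negative = cell death). Active: <10.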 The source made the active and inactive calls.

These molecules were tested on T-47D breast (assay: NCI-60 one-dose screen, 48 h (100 = growth as untreated, 0 = no growth, -100 = all killed)). Conditions: 10 µM.
For `O=C(CCl)Nc1ccc2c(c1)C(=O)c1ccc(NC(=O)CCl)cc1C2=O`, the growth was -48.7% (active). `N#C/C(=C\c1cc(O)c(O)c(O)c1)C(N)=O` was tested, and the growth was 110% (inactive). For `CC(=O)OCCO`, the growth was 109% (inactive). With `O=C(NCc1ccco1)Nc1c(Cl)cc(Cl)cc1Cl` the growth was 88.6% (inactive). With `O=C(O)CCCCNC(=O)c1ccccc1` the growth was 88.2% (inactive). For `S=c1[nH]ccn1-c1ccccc1Cl`, the growth was 107% (inactive). For `CN(C)c1ccc2oc(=O)c3ccccc3c2c1`, the growth was 96.1% (inactive). For `CCOC(=O)C(O)C(O)C(=O)OCC` (stereo unspecified), the growth was 98% (inactive). With `O=C(O)C(Cc1ccccc1)C(=O)O` the growth was 103% (inactive). For `N#CCCN(CCCN1CCOCC1)CN1C(=O)c2ccccc2C1=O`, the growth was 96% (inactive). `CCCCCCCCO` was tested, and the growth was 105% (inactive). With `CC1OC(Oc2c(-c3ccc(O)c(O)c3)oc3cc(O)cc(O)c3c2=O)C(O)C(O)C1O` (stereo unspecified) the growth was 105% (inactive). With `CC(=Nc1ccccc1)C1=C(O)C(Cc2cccc(F)c2)NC1=O` (stereo unspecified) the growth was 72.6% (inactive). For `CCCC(=O)c1cc(C)ccc1OC`, the growth was 105% (inactive). In the case of `O=C(CS)Nc1ccc2ccccc2c1`, the growth is reported as 90.9% (inactive). In the case of `CCCC1(c2ccccc2)NC(=O)NC1=O` (stereo unspecified), the growth is reported as 106% (inactive). `CNS(=O)(=O)c1ccc(Cl)c(Cl)c1` was tested, and the growth was 99.2% (inactive). `CC1CC(O)CC(C)(C)C1` (stereo unspecified) was tested, and the growth was 104% (inactive). In the case of `Cc1cc(N)c(S(=O)(=O)O)c(N)c1`, the growth is reported as 89.7% (inactive). `O=C(O)C(c1ccccc1)C(O)c1ccccc1` (stereo unspecified) was tested, and the growth was 94.4% (inactive). For `COC1=CC(=O)c2nc(Cl)ccc2C1=O`, the growth was -38.7% (active). In the case of `O=C1c2ccccc2C(=O)c2c1ccc(C(=O)O)c2[N+](=O)[O-]`, the growth is reported as 105% (inactive). With `CSC(=N\N=C\c1ccc(N(C)C)cc1)/N=C/N(C)C` the growth was 94.9% (inactive). In the case of `CC(C)=CC(=O)OC(=O)C=C(C)C`, the growth is reported as 105% (inactive). In the case of `O=S(=O)(O)c1ccc(Cl)c(Cl)c1`, the growth is reported as 105% (inactive). In the case of `COC(=O)Nc1cccc(Cl)c1OC`, the growth is reported as 104% (inactive). In the case of `CCOC(=O)c1coc(C(=O)OCC)c1C(=O)OCC`, the growth is reported as 117% (inactive). For `COc1cc(C(=O)N/N=C/c2cccc([N+](=O)[O-])c2)cc(OC)c1OC`, the growth was 51.9% (inactive). In the case of `N#CCCc1ccc(O)cc1`, the growth is reported as 101% (inactive). With `CCOC(=O)c1ccc(NC(=S)P(=O)(c2ccccc2)c2ccccc2)cc1` the growth was 109% (inactive). `Clc1ccc(-c2n[nH]c3c2Cc2ccccc2-3)cc1Cl` was tested, and the growth was 29% (inactive). In the case of `COc1cccc(Sc2ccc([N+](=O)[O-])c3no[n+]([O-])c23)c1`, the growth is reported as 40.2% (inactive). For `CC(C)COC(=O)COC(=O)OCCOCCOC(=O)OCC(=O)OCC(C)C`, the growth was 96.7% (inactive). `CC(=O)Cc1ccc(-c2ccccc2)cc1` was tested, and the growth was 97.6% (inactive). `CCOc1ccc2[nH]c(=S)sc2c1` was tested, and the growth was 94.5% (inactive). For `CC1CC(O)C2C3(C)CCCC2(COC3=O)C12CCC1(CCOC1=O)O2` (stereo unspecified), the growth was 102% (inactive). In the case of `COc1ccc(OC)c(/C=C2\CCc3ccccc3C2=O)c1`, the growth is reported as 56.3% (inactive). `Oc1ccccc1-c1nnco1` was tested, and the growth was 82% (inactive).

What follows are molecules tested on BT-549 breast in the same assay as above. Conditions: 10 µM.
For `O=C(CCl)Nc1ccc2c(c1)C(=O)c1ccc(NC(=O)CCl)cc1C2=O`, the growth was -91% (active). For `N#C/C(=C\c1cc(O)c(O)c(O)c1)C(N)=O`, the growth was 96.5% (inactive). With `CC(=O)OCCO` the growth was 109% (inactive). In the case of `O=C(NCc1ccco1)Nc1c(Cl)cc(Cl)cc1Cl`, the growth is reported as 96.1% (inactive). With `O=C(O)CCCCNC(=O)c1ccccc1` the growth was 103% (inactive). In the case of `S=c1[nH]ccn1-c1ccccc1Cl`, the growth is reported as 117% (inactive). In the case of `CN(C)c1ccc2oc(=O)c3ccccc3c2c1`, the growth is reported as 40.3% (inactive). `CCOC(=O)C(O)C(O)C(=O)OCC` (stereo unspecified) was tested, and the growth was 107% (inactive). With `O=C(O)C(Cc1ccccc1)C(=O)O` the growth was 99.1% (inactive). For `N#CCCN(CCCN1CCOCC1)CN1C(=O)c2ccccc2C1=O`, the growth was 128% (inactive). For `CCCCCCCCO`, the growth was 107% (inactive). `CC1OC(Oc2c(-c3ccc(O)c(O)c3)oc3cc(O)cc(O)c3c2=O)C(O)C(O)C1O` (stereo unspecified) was tested, and the growth was 109% (inactive). For `CC(=Nc1ccccc1)C1=C(O)C(Cc2cccc(F)c2)NC1=O` (stereo unspecified), the growth was -20.2% (active). In the case of `CCCC(=O)c1cc(C)ccc1OC`, the growth is reported as 107% (inactive). For `O=C(CS)Nc1ccc2ccccc2c1`, the growth was 118% (inactive). With `CCCC1(c2ccccc2)NC(=O)NC1=O` (stereo unspecified) the growth was 106% (inactive). With `CNS(=O)(=O)c1ccc(Cl)c(Cl)c1` the growth was 112% (inactive). `CC1CC(O)CC(C)(C)C1` (stereo unspecified) was tested, and the growth was 102% (inactive). `Cc1cc(N)c(S(=O)(=O)O)c(N)c1` was tested, and the growth was 57.8% (inactive). With `O=C(O)C(c1ccccc1)C(O)c1ccccc1` (stereo unspecified) the growth was 110% (inactive). With `COC1=CC(=O)c2nc(Cl)ccc2C1=O` the growth was 106% (inactive). `O=C1c2ccccc2C(=O)c2c1ccc(C(=O)O)c2[N+](=O)[O-]` was tested, and the growth was 95.5% (inactive). For `CSC(=N\N=C\c1ccc(N(C)C)cc1)/N=C/N(C)C`, the growth was 113% (inactive). `CC(C)=CC(=O)OC(=O)C=C(C)C` was tested, and the growth was 105% (inactive). `O=S(=O)(O)c1ccc(Cl)c(Cl)c1` was tested, and the growth was 97.7% (inactive). `COC(=O)Nc1cccc(Cl)c1OC` was tested, and the growth was 111% (inactive). With `CCOC(=O)c1coc(C(=O)OCC)c1C(=O)OCC` the growth was 119% (inactive). `COc1cc(C(=O)N/N=C/c2cccc([N+](=O)[O-])c2)cc(OC)c1OC` was tested, and the growth was 58% (inactive). In the case of `N#CCCc1ccc(O)cc1`, the growth is reported as 114% (inactive). With `CCOC(=O)c1ccc(NC(=S)P(=O)(c2ccccc2)c2ccccc2)cc1` the growth was 101% (inactive). For `Clc1ccc(-c2n[nH]c3c2Cc2ccccc2-3)cc1Cl`, the growth was 97.6% (inactive). For `COc1cccc(Sc2ccc([N+](=O)[O-])c3no[n+]([O-])c23)c1`, the growth was 46.8% (inactive). With `CC(C)COC(=O)COC(=O)OCCOCCOC(=O)OCC(=O)OCC(C)C` the growth was 99.2% (inactive). For `CC(=O)Cc1ccc(-c2ccccc2)cc1`, the growth was 109% (inactive). In the case of `CCOc1ccc2[nH]c(=S)sc2c1`, the growth is reported as 107% (inactive). With `CC1CC(O)C2C3(C)CCCC2(COC3=O)C12CCC1(CCOC1=O)O2` (stereo unspecified) the growth was 96.1% (inactive). `COc1ccc(OC)c(/C=C2\CCc3ccccc3C2=O)c1` was tested, and the growth was 44.3% (inactive). With `Oc1ccccc1-c1nnco1` the growth was 77.5% (inactive).
